In PubChem BioAssay:
“And” between values parts separate entries of the source, which are not always exact repeats. Equal entries are not always repeated. Records with an inconclusive call do not appear. The source made the active and inactive calls.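 Rule for the calls, unless noted: active = normalized viability below 100% at a tested concentration; inactive = the rest.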

Key:
[1] = viability loss in pontine glioma line – cell-based, SU-DIPG-XIII, MIPE4.0, CellTiter-Glo, qHTS, dose response (AID 1347061; cut-off not given, nearly all actives have AC50 up to about 37 µM;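 note: cells exposed to compound for 48 hours before readout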); settings: CellTiter-Glo ATP luminescence
[2] = viability loss in pontine glioma line – cell-based, JHH-DIPG-1, MIPE4.0, CellTiter-Glo, qHTS, dose response (AID 1347062; cut-off not given, nearly all actives have AC50 up to about 27 µM); settings: JHH-DIPG-1 viability, CellTiter-Glo ATP luminescence
[3] = growth inhibition of DIPG cells – cell-based, MIPE4.0 library, CellTiter-Glo luminescence, qHTS (AID 1347066; cut-off not given, nearly all actives have AC50 up to about 30 µM;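 note: cells exposed to compound for 48 hours before readout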); settings: SU-DIPG-VI viability, CellTiter-Glo ATP luminescence
[4] = viability loss with induced miR-34 in A549 – imaging, A549 dox-inducible miR-34, nuclei and caspase counts, primary screen (AID 1347080;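 active = compounds whose cell count with miR-34 switched on is under 0.7 times the count with it off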); settings: A549 miR-34 inducible, Hoechst nuclei count, 48 h
[5] = MELAS cybrid and Rieske KO viability enhancers – cell-based, MELAS cybrids, Rieske KO mouse fibroblasts, CellTiter-Glo, primary screen (AID 1508586;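 active = mean z-score across replicates of 1.96 or higher in either the MELAS or the Rieske mutant cell line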;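 note: z relative to plate mean and SD of compound and empty wells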); settings: low glucose
[6] = viability loss in pontine glioma line – cell-based, SU-DIPG-XIII, MIPE5.0, CellTiter-Glo, qHTS, dose response (AID 1347064; cut-off not given, nearly all actives have AC50 up to about 23 µM;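 for AC50: cells exposed to compound for 48 hours before the viability read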); settings: CellTiter-Glo ATP luminescence
[7] = viability loss in pontine glioma line – cell-based, SU-DIPG-XXV, MIPE5.0, CellTiter-Glo, qHTS, dose response (AID 1347065; cut-off not given, nearly all actives have AC50 up to about 26 µM;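 note: cells exposed to compound for 48 hours before ATP readout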); settings: CellTiter-Glo ATP luminescence
[8] = compounds altering HSF1 focus formation in cells – imaging, Selleck Cancer Library (AID 1347162; in the data active = plate-normalised HSF1 focus index below about 0.46); settings: human cells, HSF1 nuclear foci imaging, at 10 µM; SSMD: measured here: HSF1 foci SSMD mean; cell count: measured here: cell number; plate-normalised HSF1 focus index: stronger effect = lower value
[9] = drug combination growth inhibition, ovarian cancer – cell-based, oncology-focused library, rucaparib conditional, profiling panel (AID 1508598); settings: patient-derived ovarian cancer cells, CellTiter-Glo viability, 144 h, stronger effect = lower value
[10] = viability loss in pontine glioma line – cell-based, SU-DIPG-IV, MIPE4.0, CellTiter-Glo, qHTS, dose response (AID 1347063; cut-off not given, nearly all actives have AC50 up to about 30 µM;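 note: compound exposure lasted 48 hours before the viability readout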); settings: CellTiter-Glo ATP luminescence
[11] = growth inhibition of DIPG cells – cell-based, MIPE5.0 library, qHTS (AID 1347068; cut-off not given, nearly all actives have IC50 up to about 30 µM;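 note: cells exposed to compound for 48 hours before viability readout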); settings: SU-DIPG-XXV viability
[12] = stronger effect = lower value, cell number ratio, induced over uninduced
[13] = measured here: relative caspase fold change +Dox/-Dox
[14] = measured here: total cells with miR-34 induction, stronger effect = lower value
[15] = measured here: total cells without miR-34 induction
[16] = MELAS cybrid survival, CellTiter-Glo 48 h, stronger effect = higher value
[17] = Rieske KO mouse fibroblast survival, CellTiter-Glo 72 h
[18] = at 0.000305 µM, OCI-C5x cells, with rucaparib 10 µM, 100% = cells with rucaparib alone
[19] = at 0.000305 µM, OCI-C5x cells, without rucaparib
[20] = at 0.000305 µM, OCI-P5x cells, with rucaparib 20 µM, 100% = cells with rucaparib alone
[21] = at 0.000305 µM, OCI-P5x cells, without rucaparib
[22] = at 0.00122 µM, OCI-C5x cells, with rucaparib 10 µM, 100% = cells with rucaparib alone
[23] = at 0.00122 µM, OCI-C5x cells, without rucaparib
[24] = at 0.00122 µM, OCI-P5x cells, with rucaparib 20 µM, 100% = cells with rucaparib alone
[25] = at 0.00122 µM, OCI-P5x cells, without rucaparib
[26] = at 0.00488 µM, OCI-C5x cells, with rucaparib 10 µM, 100% = cells with rucaparib alone
[27] = at 0.00488 µM, OCI-C5x cells, without rucaparib
[28] = at 0.00488 µM, OCI-P5x cells, with rucaparib 20 µM, 100% = cells with rucaparib alone
[29] = at 0.00488 µM, OCI-P5x cells, without rucaparib
[30] = at 0.0195 µM, OCI-C5x cells, with rucaparib 10 µM, 100% = cells with rucaparib alone
[31] = at 0.0195 µM, OCI-C5x cells, without rucaparib
[32] = at 0.0195 µM, OCI-P5x cells, with rucaparib 20 µM, 100% = cells with rucaparib alone
[33] = at 0.0195 µM, OCI-P5x cells, without rucaparib
[34] = at 0.0781 µM, OCI-C5x cells, with rucaparib 10 µM, 100% = cells with rucaparib alone
[35] = at 0.0781 µM, OCI-C5x cells, without rucaparib
[36] = at 0.0781 µM, OCI-P5x cells, with rucaparib 20 µM, 100% = cells with rucaparib alone
[37] = at 0.0781 µM, OCI-P5x cells, without rucaparib
[38] = at 0.313 µM, OCI-C5x cells, with rucaparib 10 µM, 100% = cells with rucaparib alone
[39] = at 0.313 µM, OCI-C5x cells, without rucaparib
[40] = at 0.313 µM, OCI-P5x cells, with rucaparib 20 µM, 100% = cells with rucaparib alone
[41] = at 0.313 µM, OCI-P5x cells, without rucaparib
[42] = at 1.25 µM, OCI-C5x cells, with rucaparib 10 µM, 100% = cells with rucaparib alone
[43] = at 1.25 µM, OCI-C5x cells, without rucaparib
[44] = at 1.25 µM, OCI-P5x cells, with rucaparib 20 µM, 100% = cells with rucaparib alone
[45] = at 1.25 µM, OCI-P5x cells, without rucaparib
[46] = at 5 µM, OCI-C5x cells, with rucaparib 10 µM, 100% = cells with rucaparib alone
[47] = at 5 µM, OCI-C5x cells, without rucaparib
[48] = at 5 µM, OCI-P5x cells, with rucaparib 20 µM, 100% = cells with rucaparib alone
[49] = at 5 µM, OCI-P5x cells, without rucaparib

O=C1C(CCC(O)c2ccc(F)cc2)C(c2ccc(O)cc2)N1c1ccc(F)cc1 (centres undefined)
7660 and 7830: cell count [4, 14]
8580 and 8640: cell count [4, 15]
inactive: outcome [1] | outcome [2] | outcome [3] | fold change [4, 12] 0.893 and 0.906 | z-score [5, 16] -0.505
1.57 and 0.763: fold change [4, 13]
-0.0457: z-score [5, 17]

COc1ccc2cc(-c3nc(-c4ccc(S(C)=O)cc4)[nH]c3-c3ccncc3)ccc2c1 (centres undefined)
inactive: outcome [1] | outcome [6] | outcome [3] | fold change [4, 12] 1.33 | plate-normalised HSF1 focus index [8] 1.27 | z-score [5, 16] -0.573 | viability [9, 18] 108% | viability [9, 19] 102% | viability [9, 20] 107% | viability [9, 21] 103% | viability [9, 23] 101% | viability [9, 24] 107% | viability [9, 25] 105% | viability [9, 26] 106% | viability [9, 28] 103% | viability [9, 31] 107% | viability [9, 34] 104% | viability [9, 35] 109% | viability [9, 38] 145% | viability [9, 39] 122% | viability [9, 42] 122% | viability [9, 43] 148% | viability [9, 44] 106% | viability [9, 46] 110% | viability [9, 47] 113%
0.971: z-score [5, 17]
7650: cell count [4, 14]
5750: cell count [4, 15]
active: AC50 [7] 14.8 µM | viability [9, 22] 95.3% | viability [9, 27] 95.5% | viability [9, 29] 96.1% | viability [9, 30] 96.9% | viability [9, 32] 91.1% | viability [9, 33] 90.7% | viability [9, 36] 95.6% | viability [9, 37] 95.1% | viability [9, 40] 87.7% | viability [9, 41] 93.7% | viability [9, 45] 84% | viability [9, 48] 26.6% | viability [9, 49] 26.9%
0.892: fold change [4, 13]
4.96: SSMD [8]
6890: cell count [8]

CCn1c(-c2nonc2N)nc2c(C#CC(C)(C)O)ncc(OC[C@H]3CCCNC3)c21
inactive: plate-normalised HSF1 focus index [8] 1.06 | viability [9, 18] 119% | viability [9, 19] 119% | viability [9, 22] 129% | viability [9, 23] 125% | viability [9, 24] 100% | viability [9, 26] 133% | viability [9, 27] 119% | viability [9, 28] 109% | viability [9, 30] 118% | viability [9, 31] 125% | viability [9, 32] 107% | viability [9, 33] 109% | viability [9, 34] 124% | viability [9, 35] 119% | viability [9, 37] 101% | viability [9, 38] 113% | viability [9, 39] 131% | viability [9, 41] 109% | viability [9, 42] 114% | viability [9, 43] 136% | viability [9, 47] 128%
active: AC50 [1] 16.6 µM | AC50 [10] 7.43 µM | AC50 [6] 2.63 µM | AC50 [7] 2.35 µM | IC50 [11] 16.6 µM | viability [9, 20] 98.8% | viability [9, 21] 93.1% | viability [9, 25] 99.7% | viability [9, 29] 99.7% | viability [9, 36] 89.1% | viability [9, 40] 85.8% | viability [9, 44] 72.5% | viability [9, 45] 90.8% | viability [9, 46] 94.5% | viability [9, 48] 67.2% | viability [9, 49] 68.3%
6930: cell count [8]
1.18: SSMD [8]
